Laboratory results published in ChEMBL document CHEMBL4513216, “Probing the Open Global Health Chemical Diversity Library for Multistage-Active Starting Points for Next-Generation Antimalarials” (ACS Infect Dis, 2020).
Out of some 69,000 compounds screened, about 8,600 (12%) showed an effect of 50% or more. The sample holds strong results, similar compounds and a random draw of the others, so the mix is not that of the screen.

The compounds below were run on Plasmodium berghei (assay: Screen against P. berghei liver stage (PbLuc), transformed with Luciferase, at 10uM). Conditions: tested at 10 uM.
Format: functional, HepG2

SMILES	INHIBITION [%]
COc1ccc(CNCC(O)c2cccc(O)c2)cc1Br (centres undefined)	14.5
CSc1ccc(-n2nnc(C(=O)O)c2-c2ccccn2)cc1	36.2
CN(Cc1ccoc1)C(=O)C1(Oc2ccc(Cl)cc2)CCNCC1	11.9
COCC1CC2(CCN(C(=O)c3ccco3)CC2)CN1C(C)C (centres undefined)	17.4
CCCc1nnc(N2CCC(N3CCCC3)CC2)o1	79.8
CC1c2ncc(CNC(=O)C3CC3)n2CCN1Cc1ccccn1 (centres undefined)	-88.3
Cc1[nH]c2ccc(C(=O)N3C[C@@H](O)[C@H](N4CCOCC4)C3)cc2c1C	-29.8
CN(C)Cc1cnc(C2CCN(C(=O)c3cc(F)cc(F)c3)C2)[nH]1 (centres undefined)	2.05
COCCC(=O)Nc1ccnc(Oc2ccccc2)c1	-30
Cc1cc(Nc2ccc(F)cn2)cc(C2CCN(Cc3ncc[nH]3)C2)n1 (centres undefined)	42.6
CCOCC1CC2(CCN(C(=O)c3cscn3)CC2)CO1 (centres undefined)	9.63
c1csc(CN2CCc3nc(N4CCOCC4)nc(NC4CC4)c3C2)n1	57.1
CNC(=O)c1ccc(C(=O)N2CCCC2c2cnn(C)c2)cn1 (centres undefined)	59.4
COCCN1CCN(Cc2cnc(C3(C)CCCCO3)nc2)CC1 (centres undefined)	3.25
CCOCC1CC2(CCN(C(=O)c3ccccn3)CC2)CO1 (centres undefined)	32.4
O=C1NC2(CCN(Cc3ccsc3)CC2)CC1c1ccncc1 (centres undefined)	12.6
CCNC(=O)C1CCN(c2nccc(C3CCCC3)n2)C1 (centres undefined)	-2.34
Cc1ccc(C2COCCN2C(=O)c2ccc(F)c(F)c2)o1 (centres undefined)	44.9
Cc1nc(CN2CCC23CCN(C(=O)c2ccco2)CC3)cs1	60.2
CC(C)N(CC(N)=O)C(=O)c1cc(F)ccc1N1CCN(C)CC1	1.74
CN(C)C(=O)COCC1CN(CC2CCOCC2)Cc2ncn(C)c21 (centres undefined)	4.57
COc1ccc(-c2nnc(CN3CCCC3Cn3cncn3)o2)cc1 (centres undefined)	45.1
CCN(CC)C(CNS(=O)(=O)c1ccc(C(C)=O)cc1)c1ccco1 (centres undefined)	26.4
O=S(=O)(NCc1cn2ccccc2n1)N1CCOCC1	-38.6
O=C1CCC2(CCCN(Cc3nccs3)C2)N1CC1CC1 (centres undefined)	36.9
O=C(O)C(c1ccc(Cl)c(F)c1)N1CCN(Cc2ccccn2)CC1 (centres undefined)	52.1
CC(C)C[C@H](Nc1nc(C2CCCC2)nc2c1cnn2C)C(N)=O	61
c1cncc(CN2CCc3ncnc(C4CC4)c3CC2)c1	6.72
CCCC(=O)N1C[C@@H]2CCN(c3cnccn3)C[C@@H]2C1	-30.7
